Compounds without any hit were thinned out: in the full panel of roughly 79,000, 15% have a hit. Unmarked numbers belong to inactive results. The source made the active and inactive calls. Rule as the data show it: active = growth inhibition above about 70%; inactive = the rest.
Legend:
[1] = NCI Yeast Anticancer Drug Screen. Data for the rad50 strain (AID 155);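 also: 0% = growth of vehicle-only cultures of the same strain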; conditions: S. cerevisiae rad50 strain growth inhibition; at 50.0 µM; active compounds read high
In short: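 Relative growth inhibition (compound vs vehicle) was measured in yeast with a defined repair-gene alteration.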

[2] = NCI Yeast Anticancer Drug Screen. Data for the mec2-1 strain (AID 157); conditions: S. cerevisiae mec2-1 strain, at 50.0 µM, active compounds read high
In short: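 Yeast mec2-1 mutant treated with compound. Readout: growth inhibition vs vehicle controls.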

[3] = NCI Yeast Anticancer Drug Screen. Data for the sgs1 mgt1 strain (AID 161);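 also: 0% = growth of cultures given vehicle only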; conditions: S. cerevisiae sgs1 mgt1 strain, at 50.0 µM, active compounds read high
In short: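 Inhibition of yeast growth, normalised to vehicle-treated controls, is reported for a strain bearing genetic alterations in DNA damage repair.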

[4] = NCI Yeast Anticancer Drug Screen. Data for the bub3 strain (AID 167); conditions: S. cerevisiae bub3 mutant strain, at 50.0 µM, active compounds read high
In short: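 Screening used yeast with an engineered genetic alteration affecting cell cycle control. Compound-exposed cultures were compared with vehicle cultures, and reduced growth was taken as inhibition.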

[5] = NCI Yeast Anticancer Drug Screen. Data for the mlh1 rad18 strain (AID 175); conditions: S. cerevisiae mlh1 rad18 strain growth inhibition; at 50.0 µM; active compounds read high
In short: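 Yeast w/ defined DNA-repair lesions; compound exposure; growth vs vehicle controls → % inhibition.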

[6] = NCI Yeast Anticancer Drug Screen. Data for the cln2 rad14 strain (AID 165);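 also: 0% = growth equal to vehicle treated cultures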; conditions: S. cerevisiae cln2 rad14 strain, at 50.0 µM, active compounds read high
In short: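 cln2 rad14 yeast strain; compound exposure; growth inhibition read vs vehicle controls.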

Row | SMILES | growth inhibition [1] | growth inhibition [2] | growth inhibition [3] [%] | growth inhibition [4] | growth inhibition [5] | growth inhibition [6] [%]
1 | CCC(C)(O)c1ccc(C)cc1 (stereo not drawn) | 26.5% | 33% | 31.8 | 19.6% | 6.4% | 
2 | CC(=O)Oc1ccc(Br)cc1C(=O)O | -15.2% | -24.2% | -9.7 | -10.6% | 4.15% | 
3 | COC(=O)/C=C/C(=O)NC(N)=O | -19.6% | -41.2% | -22.1 | -17.2% | -8.05% | 
4 | O=c1cc(-c2ccccc2)oc2c1ccc1ccccc12 | 11% | 34.1% | 21.9 | 52.5% | 38.5% | 
5 | Oc1ccc(Cc2ccccc2)c2cccnc12 | -27.7% | -8.6% | -12.7 | -17.1% | 34.6% | 
6 | CN(c1ccccc1)c1ncnc2c1ncn2C | 2.65% | -0.65% | 1.75 | 29.9% | 4.1% | 
7 | O=C(O)C(O)c1ccccc1 (stereo not drawn) | 20.2% | -7.65% | -5.7 |  | 10.7% | 
8 | O=S(=O)(O)c1ccc(O)c2ccccc12 | -12.6% | 19.4% |  |  |  | -30.1
9 | O=C(Nc1cccc(NC(=O)Nc2cc(C(F)(F)F)ccc2Cl)c1)Nc1cc(C(F)(F)F)ccc1Cl | 18.8% | -15.8% | 9.55 | 14.9% | 11.7% | 
10 | NC(=S)CN1CCOCC1 | -2.6% | -3.2% | -5.9 | 1.3% | 2.15% | 
11 | FC(F)(F)c1ccc2c(c1)N(CCCN1CCN(C3CC3)CC1)c1ccccc1S2 | 99.3% (active) | 99.3% (active) |  | 99% (active) | 99.5% (active) | 
12 | COCCCNC(=O)c1nnn2c1nc(N)c1cc(Cl)ccc12 | -2.65% | 2.75% |  | 23.6% | 10.6% | 3.2
13 | CC(C)C1CCCCC1O (stereo not drawn) | -9.15% | -9.1% |  | -1.4% | 6.8% | -35.5
14 | CC(=O)c1ccc(C(C)(C)C)cc1 | -2.35% | -5.2% |  | 2.5% | 15% | 12.1
15 | OCCN1CCOCC1 | 31.9% | -2.05% |  | 7% | 27.2% | 24.9
16 | O=[N+]([O-])c1ccccc1N=Nc1ccc(O)cc1O | 35.4% | 21.1% |  | 10.7% | 39.2% | -23.4
17 | CC(=O)NCc1cc(C)c(C)cc1C | 12.5% | -20.1% |  | 5.3% | 8.5% | 9.15
18 | CC(C)C(C#N)(C(C)C)C(C)C | 23.3% | 15.4% |  | -1.95% | 22.4% | -29.6
19 | CCOC(=O)CCCC(=O)OCC | 20.8% | -8.1% |  | 22.8% |  | 
20 | CC1(C(=O)O)NC(C(=O)O)Cc2c1[nH]c1ccccc21 (stereo not drawn) | 26.5% | -13.2% |  | 32.4% | 13.3% | 3.65
21 | Clc1ccc(-c2nnc(-c3cccc4ccccc34)o2)cc1 | -22.9% | -56.9% |  | -19.6% | -24.6% | 0.15
22 | C#CC(C(C)C)N(CCO)CCCC (stereo not drawn) | 11.2% | 4.55% |  | 26.7% |  | 
23 | c1ccc(Cc2ccccc2)cc1 | 12.8% | 39.2% |  |  | 1.15% | 1.5
24 | O=C1C=C(O)C(=O)C=C1O | 4.45% | -10.2% |  |  | 28.5% | 0.4
25 | CC1CCCCN1C(=S)Nc1ccc(S(=O)(=O)N2CCCCC2)cc1 (stereo not drawn) | -18.6% | -29.2% |  | -19.1% | -18.7% | -11.2
26 | COc1cc2c3c(n(C)c(=O)c2cc1OC)-c1cc2c(cc1C3=O)OCO2 | 8.35% | -15.2% |  |  | -16.1% | 53.3
27 | Oc1ccccc1-c1nnco1 | -1.9% | -13.8% |  | -2.15% |  | 4.35

Reference: PubChem BioAssay (NCI)
